Many of the other results were omitted from the sample, so hits are more common in it than they were.
Dicer processing – human Dicer pre-microRNA cleavage inhibition; 47,000 tested, 6% active; AID 1347074; z-score at 25 µM; cat-ELCCA pre-miR-21 Dicer processing, chemiluminescence; hits give high values; Q9UPY3; in the data active means z-score above about 3, passing the limit was not always enough;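 further: higher signal means more uncleaved substrate so more Dicer inhibition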
Target sequence (Q9UPY3 whole entry, looked up): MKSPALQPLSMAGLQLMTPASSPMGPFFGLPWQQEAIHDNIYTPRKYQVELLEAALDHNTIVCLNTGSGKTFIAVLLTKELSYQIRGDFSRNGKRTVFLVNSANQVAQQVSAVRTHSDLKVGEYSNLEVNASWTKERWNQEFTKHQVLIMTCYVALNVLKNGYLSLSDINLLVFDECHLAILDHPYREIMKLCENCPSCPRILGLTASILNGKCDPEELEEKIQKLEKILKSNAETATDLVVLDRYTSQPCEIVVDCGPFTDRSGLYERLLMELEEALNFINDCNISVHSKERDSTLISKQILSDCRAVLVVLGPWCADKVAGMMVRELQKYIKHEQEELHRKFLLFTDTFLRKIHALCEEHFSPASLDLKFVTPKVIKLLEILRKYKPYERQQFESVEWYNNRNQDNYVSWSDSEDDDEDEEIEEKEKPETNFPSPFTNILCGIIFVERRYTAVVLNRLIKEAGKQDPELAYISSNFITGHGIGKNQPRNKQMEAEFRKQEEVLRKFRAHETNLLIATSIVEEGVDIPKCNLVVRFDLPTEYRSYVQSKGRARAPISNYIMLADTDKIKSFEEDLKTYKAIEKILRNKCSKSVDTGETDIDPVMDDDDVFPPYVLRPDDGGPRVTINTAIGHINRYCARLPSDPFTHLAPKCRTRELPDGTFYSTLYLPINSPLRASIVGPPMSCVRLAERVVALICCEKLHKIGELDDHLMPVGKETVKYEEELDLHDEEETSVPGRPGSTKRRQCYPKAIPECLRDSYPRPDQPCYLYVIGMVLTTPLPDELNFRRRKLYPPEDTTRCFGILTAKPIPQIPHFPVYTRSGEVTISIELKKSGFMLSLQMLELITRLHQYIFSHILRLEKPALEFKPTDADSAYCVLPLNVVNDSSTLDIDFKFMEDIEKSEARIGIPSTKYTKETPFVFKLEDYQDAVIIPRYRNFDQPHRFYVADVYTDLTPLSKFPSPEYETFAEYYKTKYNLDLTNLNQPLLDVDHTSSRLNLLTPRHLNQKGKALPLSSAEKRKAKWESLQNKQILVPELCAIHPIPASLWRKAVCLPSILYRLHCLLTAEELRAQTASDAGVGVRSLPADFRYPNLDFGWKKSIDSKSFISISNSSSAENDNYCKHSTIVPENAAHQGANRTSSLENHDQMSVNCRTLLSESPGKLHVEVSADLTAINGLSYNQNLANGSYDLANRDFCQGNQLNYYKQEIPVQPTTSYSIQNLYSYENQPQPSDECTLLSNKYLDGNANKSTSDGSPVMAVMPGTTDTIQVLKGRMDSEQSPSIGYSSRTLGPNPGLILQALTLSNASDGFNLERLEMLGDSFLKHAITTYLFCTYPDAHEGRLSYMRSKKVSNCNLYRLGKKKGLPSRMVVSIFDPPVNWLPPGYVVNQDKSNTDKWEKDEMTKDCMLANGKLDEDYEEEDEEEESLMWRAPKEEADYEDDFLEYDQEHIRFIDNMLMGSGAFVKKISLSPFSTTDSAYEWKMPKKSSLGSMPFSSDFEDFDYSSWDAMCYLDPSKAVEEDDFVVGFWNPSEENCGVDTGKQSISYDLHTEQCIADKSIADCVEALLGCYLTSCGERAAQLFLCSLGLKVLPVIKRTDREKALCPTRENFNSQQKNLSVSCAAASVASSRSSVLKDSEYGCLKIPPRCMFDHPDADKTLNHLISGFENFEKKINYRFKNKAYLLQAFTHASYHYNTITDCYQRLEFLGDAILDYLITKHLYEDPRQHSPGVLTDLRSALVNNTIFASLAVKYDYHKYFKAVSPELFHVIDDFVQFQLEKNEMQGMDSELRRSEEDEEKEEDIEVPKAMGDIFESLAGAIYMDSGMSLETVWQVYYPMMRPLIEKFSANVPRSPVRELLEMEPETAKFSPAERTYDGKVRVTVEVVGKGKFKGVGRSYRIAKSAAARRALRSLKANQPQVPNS
Large screens that a line does not name were inactive.

COC(=O)C1=C(O)CSC1=Nc1ccccc1	none
COc1ccc(-n2nnnc2SCC(=O)O)cc1	none
O=C(c1ccc(N2CCOCC2)nc1)N1CCOCC1	none
Cc1ccc(OCCSc2nc3ncnc(N)c3[nH]2)c(C(C)C)c1	Dicer processing 3.6
O=C(O)c1ccccc1NC(C(=O)O)c1ccccc1 (stereo unspecified)	Dicer processing 5.5
c1cncc(C2=NN3C(C2)c2ccccc2OC3c2cccs2)c1 (stereo unspecified)	none
CC1=C(C(=O)OC2CCCC2)C(c2ccccc2)C2=C(CC(c3ccccc3)CC2=O)N1 (stereo unspecified)	Dicer processing 3.1
Cc1nn(C)c(C)c1CNC(=O)c1cc2n(n1)C(C(F)(F)F)CC(c1ccc3c(c1)OCO3)N2 (stereo unspecified)	none
CC(=O)c1c(O)c2ccccc2n(C)c1=O	none
CCOC(=O)C(/C=N/Nc1ccccc1)C(=O)OCC	none
Cc1cccc(-c2noc(-c3ccc(C)cc3Cl)n2)c1	none
CC1CCN(C(=O)CN2C(=O)C(=O)c3ccccc32)CC1	none
FC(F)(F)c1ccnc(NC2CCN(Cc3ccccc3)CC2)n1	none
CCCCCCCCC(=O)Nc1nc2c(s1)CCc1cc(OC)ccc1-2	none
CC(C)(C)S(=O)(=O)/C(C#N)=C/Nc1ccc(OC(F)(F)F)cc1	none
CCOC(=O)c1ccc(CSc2n[nH]c(C)n2)o1	none
Nc1ccc(Cl)cc1C(=O)NNC(=O)c1cccnc1Oc1ccccc1	none
COc1ccc(NC(=O)Nc2cncc(C#Cc3ccccc3)c2)cc1	none
O=C(Nc1cccc2nsnc12)c1sc2cccc(F)c2c1Cl	none
NC(=O)c1cccc2cccc(I)c12	none
Nc1ncnc2nc(SCc3ccc4nsnc4c3)[nH]c12	none
COc1cc(CN2CCN(Cc3ccco3)CC2)cc(OC)c1	none
CCCCCOC(=O)C1=C(C)NC2=C(C(=O)CCC2)C1c1ccc(OCC)c(OC)c1 (stereo unspecified)	Dicer processing 4.2
COc1ccc(O)c(C2=NN3C(C2)c2cccc(OC)c2OC3c2ccncc2)c1 (stereo unspecified)	Dicer processing 6.23
COc1ccc(CNc2ccccc2-c2nc3ccccc3[nH]2)cc1	none
Cc1ccc2c(c1)NC(c1ccc([N+](=O)[O-])s1)O2 (stereo unspecified)	none
Cn1cc(Br)c(NC(=O)c2ccc(Cl)c(Cl)c2)n1	none
CC(C)(C)NS(=O)(=O)c1ccc(Cl)c(Cl)c1	none
O=[N+]([O-])c1c(Nc2ccc(Cl)cc2)ncnc1Nc1ccc(Cl)cc1	Dicer processing 3.5
O=C(NCC1CCCO1)c1cc2n(n1)C(C(F)(F)F)CC(c1ccc3c(c1)OCO3)N2 (stereo unspecified)	none
CNC(=S)NNC(=O)c1sc(SC)c2c1CCCC2O (stereo unspecified)	none
CCOC(=O)c1sc(N2C(=O)C(O)=C(C(=O)c3ccco3)C2c2ccc(C(C)(C)C)cc2)nc1C (stereo unspecified)	none
COc1ccc(CN2CCN(Cc3cc(Br)ccc3OC)CC2)cc1	none
CCCCn1c(C2CC(=O)N(c3ccccc3)C2)nc2ccccc21 (stereo unspecified)	none
COc1ccccc1OCCSc1nc2ncnc(N)c2[nH]1	none
COc1cc([N+](=O)[O-])c(OC)cc1SCc1n[nH]c(=S)n1-c1cccc(Cl)c1C	none
Oc1ccc(NCc2cccs2)cc1	none
CCOC(=O)C(=O)N1c2ccccc2Sc2ccccc21	none
CCCN1C(=O)C2(/C(=C(/O)c3ccc(C)cc3)C(=O)C(=O)N2CCCN(C)C)c2ccccc21 (stereo unspecified)	none
Cc1csc2ncnc(N/N=C/c3ccccc3Cl)c12	none
COc1ccccc1NC(=S)N1CC(C)(C)C1=O	none
COc1ccc(N=C(NO)c2ccccc2)cc1Cl	Dicer processing 3.1
COC(=O)c1sc2ccccc2c1Cl	none
Cc1c(Cl)cccc1NC(=S)N(N)CCO	none
COC(=O)C(N)CCSC (stereo unspecified)	none
COc1cc(C2C(C(=O)OCC3CCCO3)=C(C)NC3=C2C(=O)CCC3)ccc1OC(C)=O (stereo unspecified)	none
COC(=O)c1scc(S(=O)(=O)Cc2ccco2)c1NN=C(C#N)C#N	Dicer processing 4.8
C(=C\c1ccccc1)/CNCc1cccnc1	none
COc1ccc(C2CC(=O)C3=C(C2)Nc2ccccc2NC3c2ccc(Cl)cc2)cc1OC (stereo unspecified)	none
O=C1C2ON(c3ccccc3)C(c3cc(Br)ccc3O)C2C(=O)N1c1ccccc1 (stereo unspecified)	Dicer processing 4.7
CCOC(=O)c1cc(/C(C)=N/Nc2ccccc2C(F)(F)F)on1	none
CCOC(=O)c1c(N)oc2c(-c3ccc(C)cc3)c3c(C(=O)OCC)c(N)oc3cc12	none
Clc1ccccc1CSc1nnnn1-c1ccccc1	none
Cc1ccccc1-c1nc2ccccc2[nH]1	none
COCCOC(=O)c1c(C)oc2ccc(NS(=O)(=O)c3cccc4cccnc34)cc12	none
COc1ccc(O)c(C2=NN3C(C2)c2cccc(OC)c2OC3c2cccc(OC)c2OC)c1 (stereo unspecified)	none
CCOC(=O)C(C)Oc1cc(OC(C)C(=O)OCC)c2c(=O)cc(-c3ccccc3)oc2c1 (stereo unspecified)	Dicer processing 4.1
c1ccc(-c2cc3ncnc(NCc4ccc5c(c4)OCO5)c3s2)cc1	none
Cc1nn(-c2ccccc2)nc1-c1n[nH]c(=S)n1-c1cccc(Cl)c1C	none
CC(=O)Nc1nc(C)c(-c2csc(Nc3ccc(O)cc3)n2)s1	none
Cc1ccnc(NC(=O)CSc2nnc3c4ccccc4n(C)c3n2)c1	none
CC(C)c1nnc(NC(=O)Nc2ccccc2)s1	none
CC(=O)OC(C(=O)O)C(OC(C)=O)C(=O)Nc1ccc(Cl)cc1 (stereo unspecified)	Dicer processing 3.1
CCOC(=O)CNC(=O)c1ccc(C(F)(F)F)cc1	none
COc1ccc(CN2CCN(Cc3cc(Br)ccc3O)CC2)c(OC)c1	Dicer processing 4.5
CCOC(=O)c1sc(N2C(=O)c3oc4ccc(F)cc4c(=O)c3C2c2ccc(F)cc2)nc1C (stereo unspecified)	none
c1ccc(Nc2cc(-c3ccccc3)[nH]n2)cc1	none
O=C(CC1(O)C(=O)Nc2ccc(Br)cc21)c1ccc2ccccc2c1 (stereo unspecified)	none
O=C(c1cccc([N+](=O)[O-])c1)N1c2ccccc2Sc2ccccc21	none
CSc1nc(N)nc2sc(C(=O)c3ccc(Cl)cc3)c(N)c12	none
COc1ccc(C2Nc3c(C)cc(C)cc3-c3cc(C)nn32)cc1OC (stereo unspecified)	none
O=C(Nc1ccc(F)cc1)c1sc2ccccc2c1Cl	none
O=[N+]([O-])c1ccc(S(=O)(=O)c2ccccc2)nc1S(=O)(=O)c1ccccc1	none
Cc1c(C(=O)O)cc(C(C)(C)C)n1CCCNC(=O)OC(C)(C)C	none
Cc1ccc(NC(=S)Nc2ccc(C)c(C)c2)cc1C	none
CSc1ccccc1NC1=NS(=O)(=O)c2ccccc21	none
Clc1ccccc1-c1cc2ccccc2[nH]1	Dicer processing 4
O=C(Nc1ccc(Br)cc1)c1cc2n(n1)C(C(F)(F)F)CC(c1cccs1)N2 (stereo unspecified)	none
CCCCCN=C1NS(=O)(=O)c2ccccc21	none
N/C(=N\O)c1cccc(-n2cccc2)c1	none
CCc1ccc2[nH]c(C)c(CN3CCN(CC)CC3)c(=O)c2c1	none
Cc1cccc(Cl)c1NC(=S)N1CCCC1	none
c1ccc(-c2noc(CSc3nnc(-c4cccs4)n3-c3ccccc3)n2)cc1	Dicer processing 3.6
COCCc1nnc2n1N=C(c1ccc(Br)cc1)CS2	none
COc1ccc(OCc2nnc3n2N=C(c2ccc(Br)cc2)CS3)cc1	Dicer processing 3
O=C(Cn1cnc([N+](=O)[O-])n1)Nc1ccc(F)c(Cl)c1	none
COC(=O)Cn1nnc2sc3c(c2c1=O)CCCC3	none
O=C(N1CCN(CCO)CC1)N1c2ccccc2C=Cc2ccccc21	none
COc1ccc(C2Nc3c(C)cccc3-c3cc(C)nn32)cc1O (stereo unspecified)	Dicer processing 3.86
CCOc1cc(C)c(S(=O)(=O)n2ccnc2)cc1C	none
Cc1cc(=O)n(-c2ccc(Cl)c(Cl)c2)[nH]1	none
O=C(O)CCCC(=O)Nc1ccc2c(c1)C(=O)OC2	none
O=C(Nc1ccc(N2C(=O)c3cccnc3C2=O)cc1)c1cccs1	none
Cc1cc(C)c2c(n1)sc1c(=O)oc(C)nc12	Dicer processing 4.9
Cc1cc(C)c2c(c1)-c1cc(C)nn1C(c1ccc(N3CCOCC3)cc1)N2 (stereo unspecified)	none

Source: PubChem BioAssay (Center for Chemical Genomics, University of Michigan)
